Screening results (PubChem BioAssay)
TbPYK inhibitor = qHTS of Trypanosoma Brucei Inhibitors | pyruvate kinase (Trypanosoma brucei), Q57TT1 | TbPYK enzyme, Kinase-Glo Plus ATP luminescence, 45 min | Potency, µM (top dose mostly 76.8 µM), inactives show top-dose activity, negative = inhibition, usual class: inhibitors | 0.12% of 410,000 active | AID 624173, 2012; further: potency means the concentration at half of the fitted maximal effect; on the % scale 0 is the no-effect control and ±100 the full control effect; nearly all actives have a fitted effect of over 50% in size
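Readout: single end-point luminescence (Kinase-Glo Plus, 10 min). Reaction conditions were TbPYK/substrate plus 130 uM ADP, 45 min at RT, pH 7.2 TEA buffer. No-enzyme wells served as controls, and data were normalized before concentration-response fitting.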
Shiga toxin inh = A qHTS for Small Molecule Inhibitors of Shiga Toxin | Vero cells, Shiga toxin protein synthesis inhibition reporter | inhibition, % at 38.7 µM | 9.2% of 290,000 active | AID 2315, 2010; in the data active means inhibition mostly above about 28%, no sharp cut-off; inactive means mostly below about 43%; further: 0% is about no effect
CHX counter = Cycloheximide Counterscreen for Small Molecule Inhibitors of Shiga Toxin; cell reporter, cycloheximide protein synthesis inhibition counterscreen; max response, %; 12% of 300,000 active; in the data active means max response mostly above about 13%, no sharp cut-off; inactive means mostly below about 14%; further: read at 38.3 µM for the half of the compounds with a filed dose; 0% is about no effect
FBPA Giardia inh = qHTS Assay for Inhibitors of Fructose-1,6-bisphosphate Aldolase from Giardia Lamblia | A8B2U2 | purified Giardia FBPA | Potency, µM (doses to about 59.6 µM), inactives show at the top dose activity, negative = inhibition, usual class: inhibitors | 0.71% of 290,000 active; further: potency means the concentration at half of the fitted maximal effect; on the % scale 0 is the no-effect control and ±100 the full control effect; nearly all actives have a fitted effect of over 55% in size
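Giardia FBPA (40 nM reagent) was preincubated 10 min at RT with compound (up to 57.5 uM final), then substrate plus GAPDH/TPI/NAD/arsenate coupling system with diaphorase/resazurin was added; resorufin fluorescence (525/598 nm) was read after 20 min.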
RE007 growth inh = qHTS Assay for Inhibitors of the HIV-1 protein Vpr | Potency, µM (series often up to 92.2 µM), inactives show at the top dose activity change, negative = less growth, usual class: inhibitors | 0.21% of 360,000 active | S. pombe RE007 Vpr strain, BacTiter-Glo ATP luminescence, 24 h | AID 651644, 2012; active means well fitted falling curve with a large enough effect; inconclusive means small, poorly fitted or top-dose-only effect; inactive means no such curve, though single readings can be large or run the other way; further: potency means the concentration at half of the fitted maximal effect; on the % scale 0 is the no-effect control and ±100 the full control effect; nearly all actives have a fitted effect of over 50% in size
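Fission yeast RE007 carrying one integrated HIV-1 vpr copy, seeded at OD 0.01 in PMG+AL medium with 23 nL pinned compound. Grown 24 h at 30 degrees; viability read by BacTiter-Glo luminescence after 5 min.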
LmPK inhibitor = qHTS Assay for Inhibitors of Leishmania Mexicana Pyruvate Kinase (LmPK) | Q27686 | purified LmPK, Kinase-Glo ATP luminescence, 1 h | Potency, µM (doses to about 57.5 µM), inactives show at the highest dose activity change, negative = inhibition, most hits filed as inhibitors | 0.37% of 290,000 active | AID 1721, 2009; further: potency means the concentration at half of the fitted maximal effect; on the % scale 0 is the no-effect control and ±100 the full control effect
Target sequence (Q27686 whole entry, looked up): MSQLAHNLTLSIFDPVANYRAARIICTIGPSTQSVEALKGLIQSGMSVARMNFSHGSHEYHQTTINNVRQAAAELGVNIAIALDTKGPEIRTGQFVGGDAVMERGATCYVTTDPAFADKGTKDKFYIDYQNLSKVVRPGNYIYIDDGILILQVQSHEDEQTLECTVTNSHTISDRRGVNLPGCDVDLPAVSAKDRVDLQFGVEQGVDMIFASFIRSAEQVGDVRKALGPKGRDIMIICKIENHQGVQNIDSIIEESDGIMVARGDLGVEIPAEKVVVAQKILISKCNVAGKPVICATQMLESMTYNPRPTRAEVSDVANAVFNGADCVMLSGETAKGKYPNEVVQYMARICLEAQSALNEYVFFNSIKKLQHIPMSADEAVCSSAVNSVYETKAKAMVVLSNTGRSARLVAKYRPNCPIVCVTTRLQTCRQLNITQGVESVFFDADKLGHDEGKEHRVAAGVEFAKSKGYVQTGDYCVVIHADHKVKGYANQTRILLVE
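0.1 nM LmPK, 0.5 mM PEP, 0.1 mM ADP; 50 mM imidazole pH 7.2, 7 mM MgCl2, 50 mM KCl; 1 h RT. Kinase-Glo luminescence readout, normalized to no-enzyme (full inhibition) and uninhibited wells.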
The depositor's hits bear a star; ? = inconclusive; · = no result given. This is one part of a sample in which hits are shown more often than they occur. Unless noted, the call rests on the fitted dose curve; in most records, active means well fitted curve in the direction sought with a large enough effect; inconclusive means small, poorly fitted or top-dose-only effect, or another doubt; inactive means no such curve, though single readings can be large; an effect the other way counts as inactive or inconclusive.

SMILES	TbPYK inhibitor	Shiga toxin inh	CHX counter	FBPA Giardia inh	RE007 growth inh	LmPK inhibitor
Cc1ccc(NC(=O)CCCNC(=O)c2ccc(Cl)cc2)nc1	-7.1%	62.6*	29.3*	·	-9.3%	-5.4%
CCOC(=O)CN(Cc1sccc1C)C(=O)Nc1cccc(OC)c1	3.8%	48.2*	12.0*	-0.9%	-10.9%	4.3%
CCCCN(C(=O)CSCc1c(C)noc1C)c1c(N)n(CCCC)c(=O)[nH]c1=O	-6.6%	·	·	·	-0.2%	·
c1csc(-c2nc(N3CCCCC3)no2)c1	-5.2%	82.4*	37.3*	6.9%	?	-15.6%
O=C(/C=C/c1cccc([N+](=O)[O-])c1)NCCSc1ccccc1	-7.9%	14.8	17.1*	-2.6%	-10.4%	0.4%
O=C(c1cc(-c2cccc(O)c2)on1)N1CCCCC1	-3.9%	36.8*	35.1*	4.9%	-12.9%	-22.5%
COc1ccccc1NC(=O)COc1ccc(CO)cc1Cl	-1.5%	56.5*	32.2*	-2.1%	-23.5%	6.2%
CC(=O)Oc1ccc2c(c1)CCC1C2CC[C@]2(C)C(OC(C)=O)CCC12 (some centres not stated)	·	·	·	-9.6%	·	·
S=C(NCCc1cccc(Cl)c1)NC1CCCCC1	0.8%	76.6*	59.5*	0.0%	-10.2%	9.8%
O=C(CSc1nnc(SCC(=O)c2ccco2)s1)c1ccco1	-11.5%	15.0	20.2	-10.0%	-1.4%	8.9%
COc1ccc(NC(=S)NC(=O)/C=C/c2ccc(F)cc2)cc1	1.5%	16.1	-1.8	10.4%	-6.1%	1.5%
Clc1ccc2nc3c4ccccc4cnn3c2c1	-8.7%	117.0*	61.8*	2.7%	3.0%	-27.5%
c1cc2c(cc1-c1cnc3n1CCC3)OCCO2	-5.6%	86.9*	15.8	-0.2%	0.1%	-5.2%
CC(C)NC(=O)c1ccc2c3n(nc2c1)-c1ccc(Cl)cc1CO3	-8.7%	59.6*	21.3*	-4.7%	-0.7%	-3.6%
O=C(N/N=C/c1cccc(F)c1)c1csc2c1CCCC2	-9.0%	94.7*	55.2*	-14.0%	32.8%	-5.8%
Cc1occc1-c1nnc(SCC(=O)Nc2ccccn2)o1	-1.7%	38.0*	17.1*	0.7%	11.8%	9.3%
COc1ccc(C2CC(=O)c3cc(-c4nc(-c5ccc(Cl)cc5)cs4)c(=O)[nH]c3C2)cc1 (configuration not stated)	2.1%	·	·	·	·	·
CC(=O)c1ccc(NC(=O)NC2CCCCCCC2)cc1	2.4%	94.8*	38.6*	·	13.3%	1.0%
N/C(Cc1ccc(Cl)cc1Cl)=N\OC(=O)Cc1ccccc1	-12.6%	22.4	20.4*	4.7%	·	1.3%
COc1cc(Cl)cc(/C=C/c2ccc3ccccc3n2)c1OC(C)=O	-7.4%	97.3*	83.6*	-5.5%	2.4%	-1.7%
O=C(CCS(=O)(=O)c1cc(Br)cc2c1N(C(=O)C1CC1)CC2)N1CCN(c2cccc(C(F)(F)F)c2)CC1	-0.2%	·	·	·	·	·
O=C(Nc1ccc(F)c(Cl)c1)c1ccccc1	-7.7%	·	·	·	-4.3%	·
Cc1cc(C)nc(NC(=S)NC(=O)c2ccccc2F)n1	-0.2%	·	·	·	22.0%	·
C=CCn1c(O)c(C=Nc2ccccc2)sc1=S	4.3%	63.7*	27.7*	-17.0%	2.3%	5.3%
CC(=O)c1ccc(NS(=O)(=O)c2ccc(N)cc2)cc1	3.2%	49.7*	28.1*	10.6%	-9.6%	1.0%
